According to PubChem BioAssay AID720697 (Broad Institute, 2013):
Results with a measured potency or affinity are listed apart. Inconclusive results are not listed. Activity calls are given as the source filed them.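 Rule for the calls: active = signal loss with fitted half-maximal concentration at or below twice the top valid tested dose in every test run; inconclusive = runs disagree, flat 30 to 70% signal loss, or poor fit; inactive = all runs flat, opposite direction, or potency beyond limit.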

Experiment: general mammalian cell viability loss – inhibitor set, cherry-pick, set 2, cytotoxicity control for miR-122 modulator project, dose response (AID 720697);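 note: 0% = median of neutral control wells and -100% = MG132 positive control wells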
Details: HEK293T viability, CellTiter-Glo luminescence, 48 h; series mostly up to 26 µM; activity change, negative = cytotoxicity: at the top concentration

Row | SMILES | activity change, negative = cytotoxicity
1 | CCNC(=O)Nc1ccc2c(c1)C(=O)N(C)[C@H]1CC[C@H](CC(=O)NCc3ccccc3F)O[C@H]1CO2 | 3.94% (inactive)
2 | C/C=C/c1ccc([C@H]2[C@@H](CNC(=O)c3ccncc3)N(C(=O)CC)[C@H]2CO)cc1 | 132% [at 23.5 µM] (inactive)
3 | C=CCc1c(OC)ccc2ccc(=O)oc12 | -1.92% [at 6 µM] (inactive)
4 | C/C=C/c1ccc([C@@H]2[C@H](CO)N[C@H]2CN(CC(C)C)C(=O)c2ccccn2)cc1 | 29.5% (inactive)
5 | C[C@H](CO)N1C[C@H](C)[C@@H](CN(C)Cc2ccc(C(F)(F)F)cc2)Oc2ccc(NS(=O)(=O)c3ccc(Cl)cc3)cc2CC1=O | 60.8% [at 23.5 µM] (inactive)
6 | C/C=C/c1ccc([C@@H]2[C@@H](CNC(=O)CC)N(Cc3ccccn3)[C@H]2CO)cc1 | 92% (inactive)
7 | CN1C(=O)c2cc(NC(=O)c3cccc(F)c3)ccc2OC[C@H]2O[C@@H](CC(=O)O)CC[C@@H]21 | 123% (inactive)
8 | O=C(Cc1cccnc1)N1[C@@H](CO)[C@@H]2c3ccccc3NC[C@@H]21 | 133% (inactive)
9 | CN1C(=O)c2cc(NC(=O)c3ccc4c(c3)OCO4)ccc2OC[C@H]2O[C@H](CC(=O)O)CC[C@@H]21 | -4.6% (inactive)
10 | CCCC(=O)Nc1ccc2c(c1)C(=O)N(C)[C@H]1CC[C@@H](CC(=O)NCCN3CCCCC3)O[C@H]1CO2 | 43.1% [at 23.5 µM] (inactive)
11 | COc1ccc(NS(=O)(=O)c2ccc(NC(=O)C(C)(C(F)(F)F)C(F)(F)F)cc2)nn1 | 69.7% (inactive)
12 | C/C=C/c1ccc([C@H]2[C@@H](CO)N(C(=O)CC)[C@H]2CNC(=O)CC)cc1 | 107% (inactive)
13 | COc1ccc(NC(=O)N(C)C[C@@H]2Oc3cc(C#CCC(C)C)ccc3S(=O)(=O)N([C@@H](C)CO)C[C@@H]2C)cc1 | -65.6% (inactive)
14 | CN[C@H]1C[C@H]2c3[nH]c4ccc(-c5ccc(OC)cc5)cc4c3CCN2C(=O)[C@H]1[C@H](C)O | 32.2% [at 12 µM] (inactive)
15 | CN1C(=O)c2cc(NC(=O)c3cccc(F)c3)ccc2OC[C@H]2O[C@H](CC(=O)N3CCc4ccccc4C3)CC[C@H]21 | 62.5% (inactive)
16 | CCNC(=O)Nc1ccc2c(c1)C(=O)N(C)[C@H]1CC[C@H](CC(=O)Nc3cccc(F)c3)O[C@@H]1CO2 | 148% (inactive)
17 | CC(=O)N(C[C@H]1N[C@H](CO)[C@@H]1c1ccc(-c2ccccc2)cc1)C(C)C | 51.1% (inactive)
18 | CCCNC(=O)C[C@H]1CC[C@@H]2[C@@H](COc3ccc(NC(=O)c4ccc5c(c4)OCO5)cc3C(=O)N2C)O1 | 139% [at 23.5 µM] (inactive)
19 | CO[C@H]1CN(C)C(=O)c2cc(NC(C)=O)ccc2OC[C@@H](C)N(C(=O)c2ccccn2)C[C@H]1C | -42.3% (inactive)
20 | Cc1cccc(NC(=O)Nc2ccc3c(c2)C(=O)N(C)[C@@H]2CC[C@@H](CC(=O)NCc4ccccc4Cl)O[C@H]2CO3)c1 | 92.1% (inactive)

Row | SMILES | activity change, negative = cytotoxicity
21 | Cc1cc(C)c2c(c1)/C(=C/C(=O)c1ccc(Br)s1)C(=O)N2 | 18% (inactive)
22 | COc1ccccc1-c1ccc2c(c1)O[C@@H](CN(C)S(=O)(=O)c1ccc(F)cc1)[C@@H](C)CN([C@@H](C)CO)S2(=O)=O | 52.6% (inactive)
23 | CCCNC(=O)Nc1ccc2c(c1)OC[C@@H](C)N(CCC)C[C@H](C)[C@H](OC)CN(C)C2=O | 117% (inactive)
24 | CN1C(=O)c2cc(NC(=O)Nc3cccc(Cl)c3)ccc2OC[C@@H]2O[C@H](CC(=O)NCCc3ccncc3)CC[C@H]21 | 142% (inactive)
25 | CO[C@H]1CN(C)C(=O)c2cc(NC(=O)Nc3ccc(Cl)c(Cl)c3)ccc2OC[C@@H](C)NC[C@@H]1C | -6.02% (inactive)
26 | COCC(=O)N(C)C[C@H]1[C@H](c2ccccc2)[C@@H](CO)N1C(=O)NC(C)C | 101% (inactive)
27 | Cc1cc(CN(C)C(=O)c2cc(COc3ccc4ncccc4c3)on2)on1 | 15.5% (inactive)
28 | CCCNC(=O)N1C[C@@H]2[C@H](c3ccccc31)[C@@H](CO)N2Cc1cc(F)ccc1F | 30.6% [at 23.5 µM] (inactive)
29 | Cc1nnc(NC(=O)CSc2nc(C(C)C)nc3sc(C)c(C)c23)s1 | -23.9% (inactive)
30 | CC(=O)N=c1scc(-c2ccccc2)n1-c1cccc(O)c1 | -11.9% (inactive)
31 | CN1C(=O)c2cc(NC(=O)c3cccs3)ccc2OC[C@H]2O[C@@H](CC(=O)NCCN3CCCCC3)CC[C@H]21 | -3.62% (inactive)
32 | C/C=C/c1ccc([C@H]2[C@H](CO)N[C@@H]2CN(CC)C(=O)c2cccnc2)cc1 | 72.5% (inactive)
33 | CNC(=O)C[C@H]1CC[C@@H]2[C@@H](COc3ccc(NC(=O)Nc4ccc(Cl)cc4)cc3C(=O)N2C)O1 | 21% [at 23.5 µM] (inactive)
34 | O=C(Nc1nc(-c2cc3ccccc3o2)cs1)c1ccc(S(=O)(=O)N2CCCC2)cc1 | 34.6% [at 12 µM] (inactive)
35 | Cc1nc(C)c(C(=O)Nc2ccc(Oc3ccccc3)cc2)o1 | 32.1% (inactive)
36 | Cc1cc(C)cc(NC(=O)Nc2ccc3c(c2)C(=O)N(C)[C@@H]2CC[C@H](CC(=O)O)O[C@@H]2CO3)c1 | -11.5% (inactive)
37 | Cc1nn(C)cc1NC(=O)C[C@@H]1CC[C@H]2[C@@H](COc3ccc(NC(=O)Nc4cccc(Cl)c4)cc3C(=O)N2C)O1 | 78.7% (inactive)
38 | C[C@H](CO)N1C[C@H](C)[C@@H](CN(C)Cc2ccc(-c3ccccc3)cc2)Oc2ncc(C#CCN(C)C)cc2C1=O | 108% (inactive)
39 | CN(C)C(=O)c1ccc(-c2ccc([C@H]3[C@@H](CO)N4CCCCN(C(=O)C5CCCC5)C[C@@H]34)cc2)cc1 | 39.4% (inactive)
